Measured values taken from PubChem BioAssay AID1259417 (TB Discovery Research, Infectious Disease Research Institute, 2018).
Among all 1,100 compounds or so, about 760 (69%) were called active. How the calls were made is not given here. The set was probably picked from earlier hits. The list shows a part of the results.

Assay: M. tuberculosis growth inhibition, HTS (AID 1259417);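 further: bacteria grown with compound for 5 days at 37 °C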
Settings: stronger effect = higher value, concentration not given here
[1] = M. tuberculosis DsRed fluorescence growth inhibition
[2] = M. tuberculosis growth inhibition

| SMILES | inhibition [1] | inhibition [2] [%] |
| --- | --- | --- |
| C#CCOCCOCCOCCNc1nc(N2CCN(C(=O)[C@H](Cc3cc4ccccc4[nH]3)n3cc([C@@H](N)CC(C)C)nn3)CC2)nc(N2CCN(C(=O)[C@H](Cc3cc4ccccc4[nH]3)n3cc([C@@H](N)CC(C)C)nn3)CC2)n1 | 68% (active) | 50.3 |
| C=CCOC(=O)COc1ccc2cc(-c3ccc(Cl)cc3)c(=O)oc2c1 | 98.9% (active) | 99.5 |
| CCOc1cc2c3c(c1)C1(C(=O)N3C(C)(C)C=C2C)C(C#N)=C(N)Oc2cc(O)ccc21 (stereo not drawn) | 10.6% (inactive) | -4.41 |
| CCc1cc(I)ccc1NC(=O)c1ccc([N+](=O)[O-])o1 | 98% (active) | 98.3 |
| COCCCNC(=O)c1c(NC(=O)c2ccc(C(C)(C)C)cc2)sc2c1CCCC2 | 15.2% (inactive) | -1.37 |
| Cc1ccc(C(=O)Nc2nnc(C3=COCCO3)o2)cc1 | 11.3% (inactive) | -5.11 |
| C=CCn1c(O)c(C2=c3ccccc3=NC2=O)sc1=N | -9.61% (inactive) | 14.7 |
| O=C(c1ccc(NC(=O)C2(c3ccccc3)CCCC2)cc1)N1CCCCC1 | 99.8% (active) | 99.3 |
| COC(=O)COc1ccc(NC(=O)c2ccccc2F)cc1 | 77.8% (active) | 78.9 |
| c1ccc(-c2nc(NCCCn3ccnc3)c3oc4ccccc4c3n2)cc1 | 98.9% (active) | 99.5 |
| CCC1CCCCN1C(=S)NC(=O)c1ccc(F)cc1 (stereo not drawn) | 7.93% (inactive) | 0.813 |
| Clc1ccc(OCCCCn2ccnc2)cc1Cl | 100% (active) | 99.3 |
| CCCCCCCCOC(=O)c1c(CSC(=N)N)n(C)c2cc(Br)c(OC(C)=O)cc12 | 26.7% (inactive) | 4.13 |
| Cc1ccc(S(=O)(=O)Nc2ccc(NC(=O)Nc3cccc(C(F)(F)F)c3)cc2)cc1 | 1.5% (inactive) | -12.5 |
| O=c1cnnc(NN=Cc2cc(Br)ccc2O)[nH]1 | 100% (active) | 98.8 |
| Cc1ccc(-c2nnc(NC(=O)c3nc4ccccc4s3)o2)c(C)c1 | 21.8% (active) | 89.7 |
| CCC(=O)Oc1ccc(C(=O)Nc2cc3oc4ccccc4c3cc2OC)cc1 | 12% (inactive) | 10.7 |
| CCOC(=O)c1c(NC(=O)c2c(F)c(F)c(F)c(F)c2F)sc2c1CCCCC2 | 97.9% (active) | 96.2 |
| CCOC(=O)c1c(-c2ccccc2)csc1NC(=O)c1cc2ccccc2oc1=O | 7.43% (active) | 32.3 |
| COc1ccc(-c2nsc(SCC(=O)NCc3ccco3)n2)cc1 | 93.1% (active) | 66.6 |
| CCc1c(C)c2ccc(OCC(=O)OC)c(C)c2oc1=O | 49.4% (active) | 89.1 |
| CCCOc1ccc(Nc2cc(C)nc3ccc(Cl)cc23)cc1 | 101% (active) | 101 |
| CCCS(=O)(=O)c1nnnn1-c1cccc(OC)c1 | 101% (active) | 100 |
| CN(Cc1ccccc1)C(=S)NC(=O)c1cccs1 | 23.4% (active) | 33.4 |
| Cc1c(Cl)cccc1NC(=O)c1ccc(OC(C)C(=O)OC2CCCCC2)cc1 (stereo not drawn) | 38.3% (active) | 74.3 |
| CCC(C)Oc1ccc(C(=O)NC(=S)Nc2ccc3c(c2)COC3=O)cc1 (stereo not drawn) | 30.7% (active) | 25.2 |
| Cc1ccc(NC(=O)CSc2ccc(-c3ccccn3)nn2)cc1 | 89% (active) | 97.4 |

| SMILES | inhibition [1] | inhibition [2] [%] |
| --- | --- | --- |
| NC(=O)c1c(NC(=O)c2ccc(COc3ccccc3Cl)cc2)sc2c1CCCC2 | -7.68% (inactive) | -40 |
| Cc1cccc(OCc2nnc(SCC(=O)NCCc3ccccc3)o2)c1 | 92.7% (active) | 74.5 |
| CCOC(=O)C(C)Sc1nnc(NC(=O)c2ccc(C)c([N+](=O)[O-])c2)s1 (stereo not drawn) | -5.3% (inactive) | 0.339 |
| Cc1cc(C)cc(Nc2cc(C)nc3c(-c4ccccc4)cnn23)c1 | 5.66% (inactive) | 21.5 |
| Cc1ccc(C(=O)Nc2sc(C)c(C)c2C(N)=O)cc1I | 3.89% (inactive) | -13.1 |
| CCOC(=O)COc1ccc2c(C)c(CC(=O)OC)c(=O)oc2c1 | 11.2% (active) | 54.4 |
| CCOC(=O)c1ccc2nc(C)cc(Nc3ccc(N4CCCCC4)cc3)c2c1 | 100% (active) | 100 |
| CCOC(=O)COc1ccc(S(=O)(=O)Nc2c(C)cccc2CC)cc1 | 53% (active) | 92.2 |
| Cc1ccc(CSc2nnc(CCCCCNC(=O)OC(C)(C)C)o2)cc1 | 30.6% (active) | 36.2 |
| O=C(Nc1ccccc1Br)c1ccc([N+](=O)[O-])o1 | 64% (active) | 42.2 |
| Cc1ccc(-c2nsc(SCC(=O)Nc3ccc4c(c3)OCO4)n2)cc1 | 9.75% (inactive) | 1.51 |
| COC(=O)CSc1nc2c(c(-c3ccc(C)o3)c1C#N)CCCC2 | 4.49% (inactive) | -17 |
| CCn1c2ccccc2c2cc(CN3CCC(N4CCN(c5ccccc5)CC4)CC3)ccc21 | -3.76% (inactive) | -28 |
| Cc1sc2ncn(C(C)C(=O)OC3CCCCC3)c(=O)c2c1C (stereo not drawn) | 6.18% (inactive) | 8.72 |
| Cc1cc(OCCn2ccnc2)ccc1Cl | 89.5% (active) | 90.8 |
| CCOc1ccc(OCC(=O)Nc2cc(C)cc(C)c2)cc1 | 2.08% (active) | 38.4 |
| CCc1cc(C(=O)OC)c(NC(=S)NCc2ccc(Cl)c(Cl)c2)s1 | 96.8% (active) | 88.4 |
| Cc1ccc(NC(=S)c2ccccn2)cc1 | 101% (active) | 101 |
| O=C(c1ccco1)N(CCCn1ccnc1)c1nc2c(F)cc(F)cc2s1 | 97.5% (active) | 98.1 |
| CCCCn1c(=O)c(C(=O)Nc2nnc(C(C)C)s2)c(O)c2ccccc21 | 76.9% (active) | 72.9 |
| CC(C)(C)c1ccc(C(=O)Nc2ccc(S(=O)(=O)Nc3nccs3)cc2)cc1Br | 1.5% (inactive) | -12.7 |
| O=C(OCc1nnc(-c2ccccc2)o1)c1cc(-c2cccs2)nc2ccccc12 | 83.3% (active) | 100 |
| N#Cc1cc2c(ccc3ccccc32)oc1=O | 17.3% (active) | 55.9 |
| Nc1ccccc1Nc1ccccc1 | 98.6% (active) | 98.4 |
| C[n+]1c2n(c3ccccc31)N=C(c1cc(C(C)(C)C)c(O)c(C(C)(C)C)c1)CS2 | -2.19% (inactive) | 3.98 |
| CC(Oc1ccc(C(=O)NCCc2ccccc2)cc1)C(=O)OCc1ccccc1 (stereo not drawn) | 36.1% (active) | 55.5 |
| c1ccc(OCc2nn3c(-c4n[nH]c5c4CCC5)nnc3s2)cc1 | 99.1% (active) | 99.6 |
